Measurements as given in the supplement of paper PMC6555819.

Legend:
Assay in all cases: PBM binding z-score (relative to random genomic background probes); higher = stronger binding; sequences stand for … in GC…GCGATTGACAGCGTAGAATGAAGG
[1] = test system: PPARg:RXRa DBDmut IVT, anti-RXR (DBD mutation: RXRa K156A/R161A, NR concentration 270 nM, RXRa partner concentration 90 nM)
Method in brief: (§1)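 Custom Agilent 4×180K protein-binding microarrays carried double-stranded probes, each with a 34-nt variable region. These regions held direct-repeat seeds, single-nucleotide variants, half-site ablations and random human genomic background sequences. Ligand-free nuclear receptor dimers were incubated on the arrays for 1 h, antibodies against each partner (one per run) detected binding, and scanned fluorescence was regression-normalized. Binding z-scores take the random background probes as reference.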

[2] = test system: PPARg:RXRa IVT, anti-PPARg (NR concentration 270 nM, RXRa partner concentration 90 nM)
Method in brief: as §1

[3] = test system: PPARg DBDmut:RXRa IVT, anti-PPARg (DBD mutation: PPARg1 K132A/R137A, NR concentration 270 nM, RXRa partner concentration 90 nM)
Method in brief: as §1

[4] = test system: PPARg DBDmut IVT, anti-PPARg (DBD mutation: PPARg1 K132A/R137A, NR concentration 270 nM)
Method in brief: as §1

[5] = test system: PPARg homodimer (NR concentration 180 nM)
Method in brief: as §1

[6] = test system: PXR:RXRa (NR concentration 270 nM, RXRa partner concentration 90 nM)
Method in brief: as §1

[7] = test system: PXR homodimer (NR concentration 270 nM)
Method in brief: as §1

[8] = test system: RARa:RXR (NR concentration 270 nM, RXRa partner concentration 90 nM)
Method in brief: as §1

[9] = test system: RARa homodimer (NR concentration 270 nM)
Method in brief: as §1

[10] = test system: RARb:RXRa (NR concentration 270 nM, RXRa partner concentration 90 nM)
Method in brief: as §1

CGCCCAAGGTCAATGCTAGGTCAGTGAAAGCATT
PBM binding z-score [1]: 2.79
PBM binding z-score [2]: 3.47
PBM binding z-score [3]: -0.141
PBM binding z-score [4]: -0.36
PBM binding z-score [5]: 5.9
PBM binding z-score [6]: 4.68
PBM binding z-score [7]: 1.04
PBM binding z-score [8]: 6.04
PBM binding z-score [9]: 0.81
PBM binding z-score [10]: 5.09

CAAACTAGGTCAAGGTCAAGGTCGGTTTGTGCCA
PBM binding z-score [1]: 8.6
PBM binding z-score [2]: 8.73
PBM binding z-score [3]: 2.59
PBM binding z-score [4]: 1.56
PBM binding z-score [5]: 5.52
PBM binding z-score [6]: 5.33
PBM binding z-score [7]: 2.34
PBM binding z-score [8]: 5.61
PBM binding z-score [9]: 2.92
PBM binding z-score [10]: 5.2

GCTTGTAGATCAAGGTTAAAAAAGACTAAGCTAA
PBM binding z-score [1]: 1.05
PBM binding z-score [2]: 1.23
PBM binding z-score [3]: 0.281
PBM binding z-score [4]: 0.272
PBM binding z-score [5]: 0.282
PBM binding z-score [6]: 0.574
PBM binding z-score [7]: -0.0589
PBM binding z-score [8]: 1.15
PBM binding z-score [9]: 0.0785
PBM binding z-score [10]: 0.688

GGTTACGGGTCAAAGGTTATAGCATGAATAGAAT
PBM binding z-score [1]: 3.06
PBM binding z-score [2]: 6.69
PBM binding z-score [3]: 1.77
PBM binding z-score [4]: 1.31
PBM binding z-score [5]: 2.81
PBM binding z-score [6]: 6.3
PBM binding z-score [7]: 0.489
PBM binding z-score [8]: 8.27
PBM binding z-score [9]: 1.03
PBM binding z-score [10]: 4.72

GGAACGAGGGCACTCGAGTTGATAGCATGGCGAT
PBM binding z-score [1]: 4.02
PBM binding z-score [2]: 3.11
PBM binding z-score [3]: 0.411
PBM binding z-score [4]: -0.728
PBM binding z-score [5]: -0.479
PBM binding z-score [6]: 2.52
PBM binding z-score [7]: -0.193
PBM binding z-score [8]: 0.513
PBM binding z-score [9]: -0.815
PBM binding z-score [10]: 1.93

CCTTACGGGTCACTGACAGGTTATAGCCTTTGGA
PBM binding z-score [1]: 2.98
PBM binding z-score [2]: 3.74
PBM binding z-score [3]: 0.266
PBM binding z-score [4]: 0.106
PBM binding z-score [5]: 3.2
PBM binding z-score [6]: 3.83
PBM binding z-score [7]: -0.0377
PBM binding z-score [8]: 4.93
PBM binding z-score [9]: 0.735
PBM binding z-score [10]: 3.95

AGAACGAGGGCGCGCTGAGTTGATAGCAGAGTAG
PBM binding z-score [1]: 1.09
PBM binding z-score [2]: 0.807
PBM binding z-score [3]: -0.354
PBM binding z-score [4]: -0.835
PBM binding z-score [5]: -0.746
PBM binding z-score [6]: 0.224
PBM binding z-score [7]: -0.402
PBM binding z-score [8]: -0.0213
PBM binding z-score [9]: -1.26
PBM binding z-score [10]: 0.529

TCTATTAGTTGATTATGGCAACCGAAACAGCGGA
PBM binding z-score [1]: 2.17
PBM binding z-score [2]: 0.613
PBM binding z-score [3]: 1.3
PBM binding z-score [4]: 1.66
PBM binding z-score [5]: 1.37
PBM binding z-score [6]: 0.553
PBM binding z-score [7]: 0.671
PBM binding z-score [8]: 0.747
PBM binding z-score [9]: 1.89
PBM binding z-score [10]: 0.407

TAGCCTAGGTCATGGGCCCGTATACCACGCGAAC
PBM binding z-score [1]: 1.21
PBM binding z-score [2]: 3.21
PBM binding z-score [3]: -0.0541
PBM binding z-score [4]: -0.484
PBM binding z-score [5]: 1.07
PBM binding z-score [6]: 1.92
PBM binding z-score [7]: -0.637
PBM binding z-score [8]: 2.86
PBM binding z-score [9]: 0.106
PBM binding z-score [10]: 3.81

TCTGGTAGATCAACAGGAGGTTAAGAAAGATCGA
PBM binding z-score [1]: 0.912
PBM binding z-score [2]: 0.0177
PBM binding z-score [3]: 0.166
PBM binding z-score [4]: -0.137
PBM binding z-score [5]: 0.335
PBM binding z-score [6]: 0.736
PBM binding z-score [7]: -0.172
PBM binding z-score [8]: 1.06
PBM binding z-score [9]: -0.145
PBM binding z-score [10]: 0.269

TAGCCTAGGTCATTCAGGGGCCAGTATAGAAAGC
PBM binding z-score [1]: 1.64
PBM binding z-score [2]: 2.89
PBM binding z-score [3]: -0.179
PBM binding z-score [4]: 0.357
PBM binding z-score [5]: 1.37
PBM binding z-score [6]: 2.57
PBM binding z-score [7]: -0.0401
PBM binding z-score [8]: 2.74
PBM binding z-score [9]: -0.372
PBM binding z-score [10]: 3.79

ATCGAAACGTCGAAGGTGAGTATACCCACCCGAA
PBM binding z-score [1]: -0.927
PBM binding z-score [2]: -0.0186
PBM binding z-score [3]: 0.59
PBM binding z-score [4]: 0.626
PBM binding z-score [5]: -0.242
PBM binding z-score [6]: -0.502
PBM binding z-score [7]: -0.249
PBM binding z-score [8]: -0.42
PBM binding z-score [9]: 0.0263
PBM binding z-score [10]: 0.237

AGTCAAAGTTCATCTAGTTAACGTAAGATATGCT
PBM binding z-score [1]: 0.113
PBM binding z-score [2]: 2.78
PBM binding z-score [3]: 1.61
PBM binding z-score [4]: 1.25
PBM binding z-score [5]: 3.6
PBM binding z-score [6]: 5.26
PBM binding z-score [7]: 9.11
PBM binding z-score [8]: 3.45
PBM binding z-score [9]: 2.15
PBM binding z-score [10]: 4.85

CAAACTAGGTCAAGGTCACAGTCGGTTTGTGCCA
PBM binding z-score [1]: 8.39
PBM binding z-score [2]: 8.56
PBM binding z-score [3]: 6.22
PBM binding z-score [4]: 2.94
PBM binding z-score [5]: 5.11
PBM binding z-score [6]: 5.3
PBM binding z-score [7]: 1.75
PBM binding z-score [8]: 5.94
PBM binding z-score [9]: 1.99
PBM binding z-score [10]: 5.17

GATACAGGGTCAGCTAGAGGCCAGAGTTTGGAAA
PBM binding z-score [1]: 1.39
PBM binding z-score [2]: 2.54
PBM binding z-score [3]: 0.152
PBM binding z-score [4]: -1.06
PBM binding z-score [5]: 3.41
PBM binding z-score [6]: 3.41
PBM binding z-score [7]: 0.149
PBM binding z-score [8]: 4.26
PBM binding z-score [9]: 0.417
PBM binding z-score [10]: 4.06

CCTGCTAGGTCAATGGTCAGCTGAAGCAGCTCGC
PBM binding z-score [1]: 4.48
PBM binding z-score [2]: 4.13
PBM binding z-score [3]: 0.258
PBM binding z-score [4]: -0.168
PBM binding z-score [5]: 1.14
PBM binding z-score [6]: 0.872
PBM binding z-score [7]: -0.578
PBM binding z-score [8]: 1.71
PBM binding z-score [9]: -0.46
PBM binding z-score [10]: 3.85

GCAGACAGGTGAAACGCACGTAACTCAGGGTGGC
PBM binding z-score [1]: 0.74
PBM binding z-score [2]: 0.58
PBM binding z-score [3]: 0.226
PBM binding z-score [4]: -0.35
PBM binding z-score [5]: -0.768
PBM binding z-score [6]: -0.397
PBM binding z-score [7]: -0.419
PBM binding z-score [8]: -0.0418
PBM binding z-score [9]: -0.719
PBM binding z-score [10]: 0.539

CCTCACGGGTCAAGGTTATAGCACGGGTGGTACG
PBM binding z-score [1]: 0.0332
PBM binding z-score [2]: 1.85
PBM binding z-score [3]: 0.133
PBM binding z-score [4]: 0.0961
PBM binding z-score [5]: 2.07
PBM binding z-score [6]: 3.03
PBM binding z-score [7]: 0.458
PBM binding z-score [8]: 3.73
PBM binding z-score [9]: 0.228
PBM binding z-score [10]: 4.17

ATCGAAAGGTCGACGAGGTGAGTATTCACCGTTT
PBM binding z-score [1]: 0.554
PBM binding z-score [2]: 2.07
PBM binding z-score [3]: 1.07
PBM binding z-score [4]: 0.398
PBM binding z-score [5]: 0.854
PBM binding z-score [6]: 2.94
PBM binding z-score [7]: 0.386
PBM binding z-score [8]: 3.29
PBM binding z-score [9]: -0.0728
PBM binding z-score [10]: 3.91

TCTTGTAGCTCAAGCAGGTTAAGAAAGCCTGAGT
PBM binding z-score [1]: 0.652
PBM binding z-score [2]: -0.0591
PBM binding z-score [3]: -0.768
PBM binding z-score [4]: -0.282
PBM binding z-score [5]: -1.23
PBM binding z-score [6]: -0.102
PBM binding z-score [7]: -0.596
PBM binding z-score [8]: -0.128
PBM binding z-score [9]: -0.944
PBM binding z-score [10]: -0.012

TCTCGTAGATCAGCAGGTTAAGAAAGCTGGCCAA
PBM binding z-score [1]: 1.33
PBM binding z-score [2]: -0.478
PBM binding z-score [3]: -0.653
PBM binding z-score [4]: -0.513
PBM binding z-score [5]: -0.593
PBM binding z-score [6]: -0.00394
PBM binding z-score [7]: -0.361
PBM binding z-score [8]: 0.521
PBM binding z-score [9]: -0.998
PBM binding z-score [10]: -0.0596

CCTATTGGGCCAAAAAGGTCATTGATGCCGATAA
PBM binding z-score [1]: 1.89
PBM binding z-score [2]: 2.64
PBM binding z-score [3]: 0.177
PBM binding z-score [4]: -0.558
PBM binding z-score [5]: 2.26
PBM binding z-score [6]: 4.74
PBM binding z-score [7]: 2.45
PBM binding z-score [8]: 4.98
PBM binding z-score [9]: 1.26
PBM binding z-score [10]: 3.79

TAGCCTAGGACATTGGGCCAGTATAGTACGCATC
PBM binding z-score [1]: -0.0779
PBM binding z-score [2]: 0.309
PBM binding z-score [3]: -0.136
PBM binding z-score [4]: -0.693
PBM binding z-score [5]: -0.568
PBM binding z-score [6]: -0.674
PBM binding z-score [7]: -0.291
PBM binding z-score [8]: -0.557
PBM binding z-score [9]: -0.0644
PBM binding z-score [10]: -0.123

ATACCAAGGGGATCGTGAGGTCGTTGATACTAAC
PBM binding z-score [1]: -0.449
PBM binding z-score [2]: -0.121
PBM binding z-score [3]: -0.0494
PBM binding z-score [4]: 0.0346
PBM binding z-score [5]: -0.227
PBM binding z-score [6]: 1.68
PBM binding z-score [7]: 0.87
PBM binding z-score [8]: 1.52
PBM binding z-score [9]: -0.222
PBM binding z-score [10]: 0.379

CGTCCAAGGTCAATGCTAGGTCAGTGTAAGCATT
PBM binding z-score [1]: 3.19
PBM binding z-score [2]: 3.97
PBM binding z-score [3]: 0.641
PBM binding z-score [4]: -0.396
PBM binding z-score [5]: 6.64
PBM binding z-score [6]: 4.83
PBM binding z-score [7]: 2.1
PBM binding z-score [8]: 5.95
PBM binding z-score [9]: 1.32
PBM binding z-score [10]: 5.13
